Test [1] in a line: qHTS assay for measurement of the activity of small molecule inhibitors on Zika virus induced Caspase-3 activity in human astrocytoma cells (AID 1224859). A digest of the protocol:
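Caspase activation in ZIKV-infected SNB-19 cells (2 FFU/cell, 6 h) measured by Caspase-Glo 3/7 luminescence after 30 min RT; compound pre-incubated 1 h; normalised to uninfected and infected controls.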
For orientation: Quantitative high-throughput screening tests each substance at several concentrations.

The nature of test [2]: Natriuretic polypeptide receptor (hNpr1) antagonism - Pilot counterscreen GloSensor control cell line (AID 1347045; calls by dose curve; further: series mostly up to about 38 µM). The essentials: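 HEK293 cells carrying the GloSensor cGMP sensor (GIP/pGS-40F) were loaded with 2% GloSensor reagent for 2 h, exposed to compounds for 30 min, and then stimulated with 50 uM sodium nitroprusside for 20 min at room temperature.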
Test [3] deals with Atrial natriuretic peptide receptor 1 (Homo sapiens) (UniProt P16066). Briefly: Natriuretic polypeptide receptor (hNpr1) antagonism - Pilot screen (AID 1347049; calls by dose curve;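 further: agonist-evoked cGMP luminescence read 20 min after hNppA addition; series mostly up to about 58 µM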). The essentials: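 Readout is cGMP-driven firefly luciferase luminescence in HEK293 cells carrying hNpr1 and a PDE5-domain GloSensor, read before and 20 min after 0.1 nM hNppA stimulation. Cells had 2% substrate reagent for 2 h and test compound for 30 min.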

The target in test [4] is Atrial natriuretic peptide receptor 2 (Homo sapiens) (UniProt P20594). Briefly: Natriuretic polypeptide receptor (hNpr2) antagonism - Pilot subtype selectivity assay (AID 1347050; calls by dose curve). A digest of the protocol: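 Pilot selectivity screen against hNpr2: HEK293 cGMP-sensor cells are treated with LOPAC1280 compounds, then with hNppC peptide at 1 nM final. The cGMP-driven luminescence change over 20 min at room temperature is the read-out.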

The nature of test [5]: NS1 protein of Zika virus - qHTS assay to identify small molecule inhibitors in human HEK 293 cells (AID 1347053). Further: series mostly up to about 46 µM; nearly all actives have a fitted effect of over 55% in size. The essentials:
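Inhibition of NS1 expression was scored in HEK 293 cells given compound 1 h ahead of MR766 virus (MOI = 0.5). Following 24 h at 37 C, two anti-NS1 antibodies generated a TR-FRET signal, scaled between uninfected and infected controls.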

The target in test [6] is T1, Tyrosine-protein phosphatase non-receptor type substrate 1 (Homo sapiens) + Leukocyte surface antigen CD47 (Homo sapiens) (UniProt P78324+Q08722). Briefly: CD47-SIRPalpha protein protein interaction - LANCE assay qHTS validation (AID 1347057; active means well fitted curve in the direction sought with a large enough effect in the signal ratio, with a control signal flat, not every such curve was filed as active; the % refers to the signal ratio; further: series mostly up to about 38 µM). A digest of the protocol: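 First, His-tagged CD47 and Eu-labelled anti-His antibody met the compound for 30 min; next, site-specifically biotinylated SIRPalpha was added for 30 min; finally streptavidin-APC was added before reading the TR-FRET ratio.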
(In general: TR-FRET usually uses a lanthanide donor and a delayed reading to cut background.)

Test [7] has as its target T1, Tyrosine-protein phosphatase non-receptor type substrate 1 (Homo sapiens) + Leukocyte surface antigen CD47 (Homo sapiens). Description: CD47-SIRPalpha protein protein interaction - HTRF assay qHTS validation (AID 1347058; active means well fitted curve in the direction sought with a large enough effect in the signal ratio, not every such curve was filed as active; the % refers to the signal ratio;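 further: recombinant soluble extracellular CD47 with His tag and biotinylated SIRPalpha domains; series mostly up to about 38 µM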). A digest of the protocol: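 TR-FRET read (Ch1/Ch2 ratio) of soluble extracellular CD47 and Avi-biotinylated SIRPalpha domains in PBS pH 7.4 with 0.05% IGEPAL; 7-point compound titration. Sequential 30 min room-temperature steps; non-biotinylated SIRPalpha as control inhibitor.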

Test [8] shares this target. Description: CD47-SIRPalpha protein protein interaction - Alpha assay qHTS validation (AID 1347059).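 Further: bead proximity luminescence from CD47 binding SIRPalpha after compound preincubation with SIRPalpha.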 The essentials: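 Binding is measured by AlphaScreen proximity: Ni-NTA acceptor beads capture His-CD47, streptavidin donor beads capture biotin-SIRPalpha. Each of three additions (SIRPalpha with compound, CD47, beads) incubates 30 min at room temperature protected from light.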

In test [9] the target is Parathyroid hormone/parathyroid hormone-related peptide receptor (Homo sapiens) (UniProt Q03431). Briefly: qHTS for PTHR1 Agonists: Optimization Screen against the NCGC LOPAC library (AID 1347079).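 Further: GloSensor cAMP luminescence in HEK-293 GP2 cells expressing human PTHR1 with IBMX.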 A digest of the protocol: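 Compounds were tested across a qHTS titration. PTHR1-expressing GP2 cells report cAMP rises via GloSensor luminescence after 1 hr compound exposure at 37C with IBMX present.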

A short description of test [10]: P-glycoprotein substrates identified in KB-8-5-11 adenocarcinoma cell line, qHTS therapeutic library screen (AID 1346987). Further: nearly all actives have a fitted effect of over 65% in size. Further: potency means the concentration at half of the fitted maximal effect. The essentials: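 KB-8-5-11: colchicine-selected sub-line of KB-3-1 over-expressing P-gp; assay medium lacked colchicine. 72 h drug exposure at 37 degree C, CellTiter-Glo.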
The nature of test [11]: qHTS of pediatric cancer cell lines to identify multiple opportunities for drug repurposing: Primary screen for TC32 cells (AID 1347089). Further: nearly all actives have a fitted effect of over 60% in size. Further: potency means the concentration at half of the fitted maximal effect. The essentials: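 TC32 cells, 500-1,000/well in growth medium, compound-treated 48 h at 37 °C; viability from CellTiter-Glo luminescence. Primary screen: MIPE 11-point (0.78 nM–46 µM final), NPC 8-point (0.59 nM–46 µM final); confirmatory at 11-point dilutions.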

The nature of test [12]: qHTS of pediatric cancer cell lines to identify multiple opportunities for drug repurposing: Primary screen for DAOY cells (AID 1347090). Further: nearly all actives have a fitted effect of over 55% in size. Further: potency means the concentration at half of the fitted maximal effect. The essentials:
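Cell viability, CellTiter-Glo luminescence; 500-1,000 cells/well, 8- or 11-point titration, 48 h compound exposure at 37 degrees C, 5% CO2. Controls: DMSO neutral, bortezomib 2.3 µM final as positive.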

Potency and outcome data for 20 compounds are collected here from PubChem BioAssay (NCATS).

Records with an inconclusive call do not appear. Calls of active or inactive are those of the source. Unless noted, the call rests on the fitted dose curve; in most records, active means well fitted curve in the direction sought with a large enough effect; inconclusive means small, poorly fitted or top-dose-only effect, or another doubt; inactive means no such curve, though single readings can be large; an effect the other way counts as inactive or inconclusive.

Chain of Atrial natriuretic peptide receptor 2 (Homo sapiens) (P20594 whole entry, looked up): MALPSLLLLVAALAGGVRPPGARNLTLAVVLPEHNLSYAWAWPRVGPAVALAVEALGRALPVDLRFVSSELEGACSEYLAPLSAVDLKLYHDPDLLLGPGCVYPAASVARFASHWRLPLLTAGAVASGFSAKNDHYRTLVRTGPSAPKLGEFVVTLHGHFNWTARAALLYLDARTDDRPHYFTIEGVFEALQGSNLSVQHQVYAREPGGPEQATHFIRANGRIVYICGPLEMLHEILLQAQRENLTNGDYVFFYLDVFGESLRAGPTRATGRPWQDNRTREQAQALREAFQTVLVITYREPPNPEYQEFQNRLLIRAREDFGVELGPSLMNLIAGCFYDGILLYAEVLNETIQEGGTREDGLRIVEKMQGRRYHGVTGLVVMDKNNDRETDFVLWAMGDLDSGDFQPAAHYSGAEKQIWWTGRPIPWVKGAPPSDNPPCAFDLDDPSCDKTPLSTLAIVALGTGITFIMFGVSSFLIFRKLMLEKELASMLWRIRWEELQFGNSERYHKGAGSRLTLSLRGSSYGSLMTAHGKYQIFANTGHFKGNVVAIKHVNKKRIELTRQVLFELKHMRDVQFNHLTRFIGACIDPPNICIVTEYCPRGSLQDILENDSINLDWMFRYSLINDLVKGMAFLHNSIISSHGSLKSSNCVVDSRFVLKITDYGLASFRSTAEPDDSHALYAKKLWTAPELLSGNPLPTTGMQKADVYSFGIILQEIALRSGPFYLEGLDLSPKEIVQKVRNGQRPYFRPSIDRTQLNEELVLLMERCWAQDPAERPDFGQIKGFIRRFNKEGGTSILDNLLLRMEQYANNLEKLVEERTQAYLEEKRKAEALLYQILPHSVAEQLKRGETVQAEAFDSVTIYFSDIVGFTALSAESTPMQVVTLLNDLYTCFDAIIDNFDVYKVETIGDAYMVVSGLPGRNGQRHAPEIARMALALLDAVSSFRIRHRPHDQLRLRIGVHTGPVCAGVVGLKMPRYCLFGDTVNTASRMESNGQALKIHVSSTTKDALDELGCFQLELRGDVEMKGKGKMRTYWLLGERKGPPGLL
T1 sequence (P78324 whole entry, looked up): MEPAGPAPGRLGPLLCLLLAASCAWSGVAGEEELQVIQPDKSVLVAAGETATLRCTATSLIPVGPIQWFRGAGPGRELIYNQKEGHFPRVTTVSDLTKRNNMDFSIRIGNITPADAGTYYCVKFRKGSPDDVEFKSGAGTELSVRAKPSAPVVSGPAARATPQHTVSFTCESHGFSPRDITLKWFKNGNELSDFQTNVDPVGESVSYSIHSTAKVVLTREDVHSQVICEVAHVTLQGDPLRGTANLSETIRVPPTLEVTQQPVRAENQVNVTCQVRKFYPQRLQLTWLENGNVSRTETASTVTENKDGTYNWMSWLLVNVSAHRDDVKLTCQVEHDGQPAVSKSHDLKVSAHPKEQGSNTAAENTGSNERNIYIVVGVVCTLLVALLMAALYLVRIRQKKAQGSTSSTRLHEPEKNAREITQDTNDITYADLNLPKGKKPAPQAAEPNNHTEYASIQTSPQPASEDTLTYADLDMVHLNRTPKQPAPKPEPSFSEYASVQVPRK
T1 sequence (Q08722 whole entry, looked up): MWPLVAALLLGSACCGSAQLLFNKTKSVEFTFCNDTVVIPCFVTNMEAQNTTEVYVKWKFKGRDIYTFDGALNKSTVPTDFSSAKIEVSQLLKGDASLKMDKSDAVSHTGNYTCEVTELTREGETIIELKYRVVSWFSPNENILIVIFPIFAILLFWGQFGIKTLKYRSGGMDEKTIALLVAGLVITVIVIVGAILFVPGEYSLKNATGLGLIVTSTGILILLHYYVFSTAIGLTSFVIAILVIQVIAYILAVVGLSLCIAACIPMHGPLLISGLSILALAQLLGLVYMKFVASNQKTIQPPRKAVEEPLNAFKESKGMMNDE
Chain of Parathyroid hormone/parathyroid hormone-related peptide receptor (Homo sapiens) (Q03431 whole entry, looked up): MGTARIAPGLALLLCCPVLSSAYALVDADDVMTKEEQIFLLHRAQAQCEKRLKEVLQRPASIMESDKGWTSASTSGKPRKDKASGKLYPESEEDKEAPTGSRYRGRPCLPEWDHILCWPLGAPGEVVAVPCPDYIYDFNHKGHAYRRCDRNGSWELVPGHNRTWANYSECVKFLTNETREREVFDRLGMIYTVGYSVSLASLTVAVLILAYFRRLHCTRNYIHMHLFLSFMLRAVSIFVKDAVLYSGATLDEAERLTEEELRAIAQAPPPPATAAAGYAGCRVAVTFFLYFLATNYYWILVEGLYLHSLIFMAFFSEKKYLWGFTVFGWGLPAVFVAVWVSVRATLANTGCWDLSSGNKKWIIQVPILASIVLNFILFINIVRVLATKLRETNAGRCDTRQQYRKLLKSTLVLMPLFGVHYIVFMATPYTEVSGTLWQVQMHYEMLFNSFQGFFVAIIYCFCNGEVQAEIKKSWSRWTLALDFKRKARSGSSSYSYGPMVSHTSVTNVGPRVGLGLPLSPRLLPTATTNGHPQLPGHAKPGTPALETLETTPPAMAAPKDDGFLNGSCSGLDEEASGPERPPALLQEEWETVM
Chain of Atrial natriuretic peptide receptor 1 (Homo sapiens) (P16066 whole entry, looked up): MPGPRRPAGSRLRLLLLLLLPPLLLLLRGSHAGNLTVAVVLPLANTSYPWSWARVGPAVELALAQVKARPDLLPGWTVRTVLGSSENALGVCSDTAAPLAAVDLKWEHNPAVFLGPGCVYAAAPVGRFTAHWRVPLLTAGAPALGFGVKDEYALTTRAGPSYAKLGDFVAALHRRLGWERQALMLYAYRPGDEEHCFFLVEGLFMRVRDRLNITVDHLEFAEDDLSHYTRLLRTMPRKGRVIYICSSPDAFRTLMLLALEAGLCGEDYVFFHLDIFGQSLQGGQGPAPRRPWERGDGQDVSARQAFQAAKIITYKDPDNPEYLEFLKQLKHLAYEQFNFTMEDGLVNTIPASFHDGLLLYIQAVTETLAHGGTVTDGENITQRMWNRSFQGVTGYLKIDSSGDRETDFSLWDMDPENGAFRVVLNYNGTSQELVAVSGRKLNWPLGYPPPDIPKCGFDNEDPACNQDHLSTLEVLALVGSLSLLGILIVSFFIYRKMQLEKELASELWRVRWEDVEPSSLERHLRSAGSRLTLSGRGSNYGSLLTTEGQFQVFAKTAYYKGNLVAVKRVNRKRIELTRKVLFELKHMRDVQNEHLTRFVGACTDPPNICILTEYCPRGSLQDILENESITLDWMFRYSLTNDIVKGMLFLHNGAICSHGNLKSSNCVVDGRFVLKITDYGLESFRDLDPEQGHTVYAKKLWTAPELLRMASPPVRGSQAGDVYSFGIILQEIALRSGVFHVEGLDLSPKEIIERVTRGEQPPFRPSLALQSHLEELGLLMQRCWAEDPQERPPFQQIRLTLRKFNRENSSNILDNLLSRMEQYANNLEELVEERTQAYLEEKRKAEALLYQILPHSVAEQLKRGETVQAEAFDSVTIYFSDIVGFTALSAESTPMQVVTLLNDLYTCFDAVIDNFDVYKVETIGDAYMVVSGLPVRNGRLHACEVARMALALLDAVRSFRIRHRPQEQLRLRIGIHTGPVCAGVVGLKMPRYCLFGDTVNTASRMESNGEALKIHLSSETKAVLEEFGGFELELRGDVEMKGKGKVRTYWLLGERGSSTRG

For `NCCNC(=O)c1ncsc1-c1cccc(F)c1`, the Potency result in [1], in [2], in test [3] and in test [4] was “inactive” each time.

Take `CC(C)CC(NP(=O)(O)O[C@@H]1O[C@@H](C)[C@H](O)[C@@H](O)[C@H]1O)C(=O)NC(Cc1c[nH]c2ccccc12)C(=O)O` (some centres not stated): the Potency result in test [1], in test [2], in [3], in test [4], in test [5] and in [6] was “inactive” in each case. In addition, the Potency entry in test [8] and in test [9] was “inactive” in each case. Moreover, the outcome in test [7] was inactive.

Turning to `O=C(O)[C@@H]1C[C@@H](C(=O)O)N1`, the Potency result in test [1], in test [2], in test [3] and in test [4] was “inactive” each time.

For the compound `CC1OC1P(=O)(O)O` (configuration not stated), the Potency result in test [1], in test [2], in [3], in test [4], in test [5] and in [6] was “inactive” in each case. Further, the Potency entry in [8] and in test [9] was “inactive” throughout. The outcome in test [7] was inactive.

Take `CNC(=O)[C@H]1O[C@@H](n2cnc3c(NCc4ccc(N)cc4)ncnc32)[C@H](O)[C@@H]1O`: the Potency result in test [1], in test [2], in test [3], in test [4], in test [5] and in test [6] was “inactive” each time. In addition, the Potency entry in test [8] and in test [9] was “inactive” in each case. Also, the outcome in test [7] was inactive.

Turning to `CN(C)c1ccc(C(=C2C=CC(=[N+](C)C)C=C2)c2ccccc2)cc1`, in test [1], the Potency result is “inactive”. The Potency in [10] was 23.1 µM (active); in test [11], 0.105 µM (active); in test [12] it was 0.106 µM (active).

For the compound `C=CC(C)=C[C@@]1(C)SC(=O)C(C)=C1O`, the Potency entry in test [1], in [2], in test [3], in test [4], in test [5] and in test [6] was “inactive” throughout. Besides, the Potency entry in test [8] and in [9] was “inactive” throughout. Moreover, in test [7], the outcome was inactive.

Consider `Nc1nc(Cl)nc2c1ncn2[C@@H]1O[C@H](COP(=O)(O)OP(=O)(O)OP(=O)(O)O)[C@@H](O)[C@H]1O`, for which the Potency entry in test [1], in test [2], in test [3], in [4], in [5] and in test [6] was “inactive” throughout. Moreover, the Potency result in test [8] and in test [9] was “inactive” in each case. In addition, the outcome in test [7] was inactive.

In the case of `CC(=O)c1ccc(OCC(=O)N2CCCCC2)cc1`, the Potency entry in test [1], in test [10], in test [5], in test [11] and in [12] was “inactive” in each case.

Consider `CC(=O)SCC(CC(=O)c1ccc(C)cc1)C(=O)O` (configuration not stated), for which the Potency result in test [1], in [10], in [5], in [11] and in [12] was “inactive” each time.

For the compound `NCCSSCCN`, the Potency entry in test [1], in [2], in [3], in test [4], in test [5] and in [6] was “inactive” each time. The Potency entry in test [8] and in [9] was “inactive” throughout. The outcome in [7] was inactive.

Take `CO[C@@]1(NC(=O)Cc2cccs2)C(=O)N2C(C(=O)O)=C(COC(N)=O)CS[C@@H]21`: the Potency entry in test [1], in [10], in test [5], in test [11] and in test [12] was “inactive” each time.

Regarding `CCCCN1CCC(n2c(=O)[nH]c3ccccc32)CC1`, the Potency entry in test [1], in test [2], in test [3] and in [4] was “inactive” throughout.

For the compound `COC(=O)C1=C(C)NC(C)=C(C(=O)OCC(C)=O)C1c1ccccc1[N+](=O)[O-]` (configuration not stated), the Potency entry in [1], in [5] and in [11] was “inactive” throughout. Also, the Potency in test [10] was 7.31 µM (active).

`NCCO`: the Potency result in [1], in test [10], in [5], in [11] and in [12] was “inactive” throughout.

As to `CN(C)c1ccc(N=NS(=O)(=O)O)cc1`, the Potency entry in test [1], in test [10] and in [11] was “inactive” throughout.

As to `CN1CCc2cccc3c2C1Cc1ccc(O)c(O)c1-3` (configuration not stated), the Potency result in [1], in test [2], in test [3], in [4], in [5] and in test [8] was “inactive” in each case. Further, the Potency entry in test [9] is “inactive”.

For the compound `CN1CCc2cc(O)c(O)cc2C(c2ccccc2)C1` (configuration not stated), the Potency result in test [1], in test [2], in test [3], in [4] and in [9] was “inactive” throughout.

Turning to `COc1cc(C(O)CO)ccc1OS(=O)(=O)O` (configuration not stated), the Potency result in test [1], in [2], in test [3], in test [4], in test [6] and in test [8] was “inactive” each time. The Potency result in test [9] was “inactive”. In test [7], the result was inactive.

For the compound `CN(C)c1nc2c(Br)c(Br)c(Br)c(Br)c2[nH]1`, the Potency entry in test [1], in test [2], in test [3], in test [4] and in test [9] was “inactive” in each case.
